The structures appear in SMILES notation. In all, about 1,200 compounds went through this assay and about 480 (40%) were called active. Another 29% or so got no clear call; they are omitted. Calls follow the shape of the dose curve; as a rule, active = well fitted inhibition curve with a large enough effect; inconclusive = small, poorly fitted or top-dose-only effect; inactive = no such curve, though single readings can be large or run the other way. This is one part of the list.
% is scaled to controls: 0 for no effect and ±100 for the full control effect; potency is read from the fitted curve at half-maximal effect.

A short description of the assay: qHTS Assay to Find Inhibitors of Chronic Active B-Cell Receptor Signaling: Hit Validation in Primary Screen. Also: nearly all actives have a fitted effect of over 75% in size. As to conditions: ABC-DLBCL IkB-luc/CBR ratio luminescence, 4 h; series mostly up to 46.1 µM; activity change, negative = inhibition: at the top concentration. Summed up: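 TMD8 ABC-DLBCL cells carrying doxycycline-inducible IkBa-green luciferase fusion and free red luciferase, 0.5% FBS, dosed 46 uM–3 nM with doxycycline for 4 h at 37C. Green/red luminescence ratio normalized to basal and 10 uM MG-132.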
For the compound `O=C(CSc1cccc[n+]1[O-])c1ccc(Cl)s1`, the “activity change, negative = inhibition” value was -3.25% (inactive).
For the compound `O=C(Oc1c(CN2CCOCC2)cc(Cl)c2cccnc12)c1ccc(F)cc1`, the “activity change, negative = inhibition” value was -3.49% (inactive).
For `CCN(CC)c1ccc(-c2nn3c(-c4n[nH]c5c4CCC5)nnc3s2)cc1`, the Potency was 0.651 µM (active).
For the compound `CCOc1cc(CNc2ccc3c(c2)OCCO3)cc(Br)c1OCC`, the Potency is 5.17 µM (active).
As to `CNc1nc(N)c([N+](=O)[O-])c(NCc2ccccc2)n1`, the “activity change, negative = inhibition” value was 58.3% (inactive).
With `OC[C@H]1O[C@@H](n2cnc3c(Nc4ccccc4)ncnc32)[C@H](O)[C@@H]1O`, the Potency was 7.31 µM (active).
`CCc1ccc(CCC(=O)Nc2sc3c(c2C#N)CCCC3)o1`: the Potency is 5.8 µM (active).
Still for that read-out and setting: the same measure for `COC(=O)c1ccccc1NC(=O)Cn1c(-c2nonc2N)nc2ccccc21`: 0.731 µM (active).
For `O=C(c1cc([N+](=O)[O-])ccc1N1CCOCC1)N1CCN(c2ccccc2)CC1`, the Potency was 3.26 µM (active).
As to `COc1ccc(-c2c/c(=N\c3nc(-c4ccccc4)c(C)s3)c3ccccc3o2)cc1O`, the Potency is 8.2 µM (active).
As for `C[C@H](Cc1ccccc1)Nc1ncnc2c1ncn2[C@@H]1O[C@H](CO)[C@@H](O)[C@H]1O`, the Potency was 0.184 µM (active).
Take `CC1CC(C)CN(S(=O)(=O)c2ccc(NC(=O)c3ccc(=O)[nH]c3)cc2)C1` (stereo not drawn): the Potency was 9.2 µM (active).
As for `CC(NC(=O)c1ccc(S(=O)(=O)NCc2ccco2)cc1)c1ccc(F)cc1` (stereo not drawn), the “activity change, negative = inhibition” value is -8.65% (inactive).
With `CCOC(=O)C1CCN(S(=O)(=O)c2c(Cl)ccc3nonc23)CC1`, the Potency is 5.8 µM (active).
The same measure, in the same setting: the figure for `Cc1ccsc1/C=N/NC(=O)c1cc(-c2ccncc2)nc2ccccc12` is 1.64 µM (active).
Consider `CCC(=O)Nc1nonc1-c1nc2ccccc2n1Cc1cccc2ccccc12`, for which the Potency is 2.91 µM (active).
The same measure, in the same setting: the figure for `Cc1ccc(CCC(=O)Nc2ncc(Cc3cc(Cl)ccc3Cl)s2)o1` is 1.3 µM (active).
On to `Oc1[nH]c2ccc(Br)cc2c1N=NC(=S)Nc1ccc(F)cc1`, for which the “activity change, negative = inhibition” value is 6.69% (inactive).
As for `S=c1nc2ccccc2c2nc(-c3ccccc3Cl)[nH]n12`, the “activity change, negative = inhibition” value was 44.2% (inactive).
Turning to `O=C(CCl)Nc1cc(S(=O)(=O)N2CCCCCC2)ccc1Cl`, the Potency was 20.6 µM (active).
For `CCOc1ccc(Nc2cc(C)nc(-n3nc(C)cc3C)n2)cc1`, the Potency was 3.26 µM (active).
`COc1ccccc1-c1nnc2n1N=C(c1ccc(O)c(O)c1)CS2`: the Potency was 0.206 µM (active).
Still for that read-out and setting: the figure for `OC[C@H]1O[C@@H](n2cnc3c(NC4CCCC4)ncnc32)[C@H](O)[C@@H]1O` is 1.84 µM (active).
Regarding `Cc1ccnc(NC(=O)c2cccc(S(=O)(=O)Nc3ccc(C)cc3C)c2)c1`, the “activity change, negative = inhibition” value is 5.49% (inactive).
`CNC(=S)N/N=C(\C)c1ccc(Cl)c(Cl)c1`: the “activity change, negative = inhibition” value is -22% (inactive).
`COc1ccccc1CNS(=O)(=O)c1ccc(-c2cnc(C3CC3)o2)cc1`: the Potency was 16.4 µM (active).
Take `CCc1ccc(/C=N/NC(=O)c2cc(-c3ccncc3)nc3ccccc23)s1`: the Potency is 8.2 µM (active).
The same measure, in the same setting: the same measure for `CCc1cc2c(=O)[nH]c(-c3ccccn3)nc2s1`: 14.6 µM (active); for `COc1ccc(/C=N/NC(=O)c2[nH]c3ccc(Br)cc3c2-c2ccccc2)cc1`: 0.231 µM (active).
Take `Cc1cccc(NC(=S)N/N=C/C(C)c2ccccc2)c1C` (stereo not drawn): the “activity change, negative = inhibition” value was -3.28% (inactive).
The same measure, in the same setting: the figure for `O=[N+]([O-])c1cc(F)c2cccnc2c1O` is -3.02% (inactive); for `O=C(Oc1ccc(Cl)c2cccnc12)C12CC3CC(CC(C3)C1)C2` it is 74.1% (inactive).
For the compound `CC(C)Sc1ccccc1C(=O)Nc1ccc2c(c1)n(C)c(=O)n2C`, the “activity change, negative = inhibition” value was 113% (inactive).
For the compound `O=C(Nc1ncc(Cc2ccc(SC(F)F)cc2)s1)c1ccc(OC(F)F)cc1`, the Potency is 0.651 µM (active).
Still for that read-out and setting: the figure for `CC1=Nc2cc(C(=O)NC3CCCC3)ccc2Sc2ccc(Cl)cc21` is 2.59 µM (active); for `O=C(COc1ccccc1-c1ccccc1)N/N=C/c1cccc2ccccc12` it is 2.06 µM (active).
Take `CC(=O)Nc1ccc(NS(=O)(=O)c2cc(-c3n[nH]c(=O)c4ccccc34)ccc2C)cc1`: the Potency was 23.1 µM (active).
On the same count and under the same terms, the same measure for `CCCOc1ccccc1C1CC(=O)Nc2cc3c(cc21)OCCO3` (stereo not drawn): 7.31 µM (active); for `CC1=Nc2cc(C(=O)NCCCOC(C)C)ccc2Sc2ccc(C)cc21`: 7.31 µM (active).
`COC(=O)c1cc(C(=O)N2CCN(c3cccc(Cl)c3)CC2)cc([N+](=O)[O-])c1`: the Potency is 5.8 µM (active).
In the case of `O=C(NC(=S)Nc1cccc(F)c1)c1cccc([N+](=O)[O-])c1`, the “activity change, negative = inhibition” value is -2.56% (inactive).
The same measure, in the same setting: the same measure for `CC1=NN(C(N)=S)C(=O)C1N=Nc1ccc(F)cc1` (stereo not drawn): 6.1% (inactive).
In the case of `O=C1OCC2=C1C(c1ccc(F)cc1)c1cc3c(cc1N2)OCO3` (stereo not drawn), the Potency was 0.116 µM (active).
`O=C1NC(=O)C(=C2CCCCCC2)S1`: the “activity change, negative = inhibition” value was 39.3% (inactive).
As to `O=[N+]([O-])c1ccc(O)c2ncccc12`, the “activity change, negative = inhibition” value was -14.7% (inactive).
As to `C/C(=N/NC(=O)COc1cc(C)ccc1C(C)C)C(=O)O`, the “activity change, negative = inhibition” value was -2% (inactive).
Same read-out and setting: the same measure for `CCN(CC)S(=O)(=O)c1ccc(C(=O)NCCSc2c[nH]c3ccccc23)cc1`: -21.6% (inactive); for `CCCCn1c(-c2csc(C(C)C)c2)n[nH]c1=S`: -7.52% (inactive).
In the case of `CC(C)(C)NNC(=S)Nc1cccc(F)c1`, the “activity change, negative = inhibition” value is -8.63% (inactive).
With `C/C(CCC(C)C)=N\NC(=O)COc1ccccc1-c1ccccc1`, the “activity change, negative = inhibition” value was -6.47% (inactive).
For `CCCn1nnc(NC(=S)NC(=O)Cc2ccccc2)n1`, the “activity change, negative = inhibition” value was -4.95% (inactive).
Take `CCc1nnc(NC(=O)CSc2nnc(-c3ccccc3NC(=O)c3ccccc3)o2)s1`: the “activity change, negative = inhibition” value was -5.82% (inactive).
In the case of `COC(=O)Nc1nc(-c2ccccc2)c(C(=O)c2ccc(Cl)cc2)s1`, the Potency is 3.66 µM (active).
In the case of `Cc1nn(C)cc1CNC(=O)COc1ccc(Cl)cc1Cl`, the “activity change, negative = inhibition” value was -20.7% (inactive).
Turning to `COc1cccc2sc(Nc3nnc(-c4ccccc4Cl)o3)nc12`, the Potency is 8.2 µM (active).
Turning to `Cc1cc(C)cc(C(=O)N2CC(=O)Nc3ccccc32)c1`, the Potency is 3.66 µM (active).
`CCOC(=O)c1c(C)[nH]c(C(=O)N/N=C/c2ccc(Br)cc2)c1C`: the Potency was 0.92 µM (active).
In the case of `CCCNc1nc(-c2ccccc2)c(C(=O)OCC)cc1C#N`, the Potency was 18.4 µM (active).
On the same count and under the same terms, the figure for `CCOC(=O)CSC1=C(C#N)C(c2ccc(C)s2)CC(=O)N1` (stereo not drawn) is 16.4 µM (active); for `COc1cc2c(c(OC)c1OC)-c1ccc(OC)c(=O)cc1[C@@H](NC(C)=O)CC2` it is 0.206 µM (active).
For the compound `C/C(=N\NC(=O)C(C)n1nc(C)c([N+](=O)[O-])c1C)c1ccccc1O` (stereo not drawn), the “activity change, negative = inhibition” value was -4.79% (inactive).
Take `CC1=C/C(=N\NC(=S)NCc2ccccc2)CC1`: the “activity change, negative = inhibition” value was -7.8% (inactive).
On to `COC(=O)C1C(O)=C(C=Nc2ccccc2)C(=O)CC1(C)C` (stereo not drawn), for which the Potency was 16.4 µM (active).

Source of the values: PubChem BioAssay AID651558 (National Center for Advancing Translational Sciences (NCATS), 2012).
